Compound activity: PubChem, National Center for Advancing Translational Sciences (NCATS)
Hits are enriched below; roughly 2.5% of the tested compounds scored in any of these assays.
POLK inh: blocks human DNA polymerase kappa activity. purified Pol kappa, fluorescent DNA synthesis assay, 10 min. Potency, µM (highest dose often 107 µM), for inactives: at the highest dose activity, negative = inhibition, hits mostly inhibitors. actives 0.53% (n = 400,000); note: % is set by controls: 0 for no effect and ±100 for the full control effect
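Here, compound and 10 nM enzyme are combined for 15 min at room temperature; adding 50 nM substrate (final) starts DNA synthesis, tracked by fluorescence at 0 and 10 min against buffer-only wells.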
WRN helicase inh: blocks human WRN helicase. WRN helicase unwinding, fluorescent forked duplex, kinetic. Potency, µM (top dose mostly 114 µM), for the others: at the highest dose activity change, negative = inhibition, actives largely listed as inhibitors. actives 0.46% (n = 360,000). Q14191. AID 651768; note: % is set by controls: 0 for no effect and ±100 for the full control effect; nearly all actives have a fitted effect of over 55% in size
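WRN at 20 nM final preincubated with compound 15 min at room temperature; reaction started with 100 nM fluorophore/quencher forked duplex oligonucleotide and 2 mM ATP final. Unwinding followed kinetically by red fluorescence (ex 525, em 598 nm).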
L3MBTL1 inh: blocks human L3MBTL1; actives 0.66% (n = 230,000); Potency, µM (doses to about 57.1 µM), for the others: at the top dose activity, negative = inhibition, actives largely listed as inhibitors; AlphaScreen L3MBTL1–H3K9me1 peptide binding; note: % is set by controls: 0 for no effect and ±100 for the full control effect; nearly all actives have a fitted effect of over 60% in size
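AlphaScreen proximity signal between nickel-chelate acceptor and streptavidin donor beads (final 10 ug/mL) reports binding of 50 nM L3MBTL1 to 75 nM biotin-H3 K9me1 peptide; complex incubated with compounds 30 min at room temperature; cefsulodin titration as control.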
POLH inh: inhibitors of human DNA polymerase eta. recombinant Pol eta, fluorescent DNA replication assay. actives 1.2% (n = 390,000). Potency, µM (highest dose often 114 µM), inactives show top-dose activity change, negative = inhibition, hits mostly inhibitors. Q9Y253. AID 588591; note: % is set by controls: 0 for no effect and ±100 for the full control effect
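Pol eta at 10 nM preincubated with compounds 15 min at room temperature; reaction started with fluorescent substrate (50 nM final) and read kinetically at 0 and 10 min.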
POLI inh: inhibitors of human DNA polymerase iota; Q9UNA4; Pol iota fluorescent replication assay, 10 min; Potency, µM (highest dose often 115 µM), for the others: top-dose activity, negative = inhibition, actives largely listed as inhibitors; actives 1% (n = 390,000)
Target sequence (Q9UNA4 whole entry, looked up): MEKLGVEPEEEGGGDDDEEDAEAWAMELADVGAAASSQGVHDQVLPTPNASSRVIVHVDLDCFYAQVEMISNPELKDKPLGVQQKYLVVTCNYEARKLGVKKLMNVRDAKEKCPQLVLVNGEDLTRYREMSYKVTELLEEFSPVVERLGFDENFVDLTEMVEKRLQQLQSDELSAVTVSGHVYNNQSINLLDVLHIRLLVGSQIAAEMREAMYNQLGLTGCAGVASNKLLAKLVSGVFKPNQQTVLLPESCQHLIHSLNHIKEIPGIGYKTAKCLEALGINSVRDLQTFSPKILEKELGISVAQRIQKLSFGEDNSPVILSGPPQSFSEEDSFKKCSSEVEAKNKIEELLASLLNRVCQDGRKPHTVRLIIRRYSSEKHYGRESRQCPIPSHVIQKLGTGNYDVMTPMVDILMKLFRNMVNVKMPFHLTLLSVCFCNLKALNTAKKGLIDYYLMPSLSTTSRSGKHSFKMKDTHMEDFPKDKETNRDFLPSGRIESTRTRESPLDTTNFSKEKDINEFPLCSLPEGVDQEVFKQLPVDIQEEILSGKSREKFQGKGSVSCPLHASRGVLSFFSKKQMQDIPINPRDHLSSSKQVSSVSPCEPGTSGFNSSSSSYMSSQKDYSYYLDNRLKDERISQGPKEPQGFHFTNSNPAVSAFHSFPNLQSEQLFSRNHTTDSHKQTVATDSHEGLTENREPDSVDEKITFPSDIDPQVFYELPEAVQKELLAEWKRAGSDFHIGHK
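Pol iota at 10 nM preincubated 15 min with compounds at room temperature; reaction started with fluorescent substrate, 50 nM final. Fluorescence read kinetically at 0 and 10 min; buffer-only wells as negative control.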
Pol beta inh: DNA polymerase beta (human) inhibition | actives 1.3% (n = 340,000) | AID 485314 | Potency, µM (titrated, usually from 114 µM), for the others: top-dose activity change, negative = inhibition, actives largely listed as inhibitors | P06746 | Pol beta primer extension/strand displacement, fluorescence kinetic; note: % is set by controls: 0 for no effect and ±100 for the full control effect
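Kinetic readout of DNA synthesis with strand displacement by Pol beta. Compound and 10 nM enzyme sit 15 min at room temperature; 50 nM substrate starts the reaction, read immediately and at 10 min.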
Numbers without * were called inactive; ? = inconclusive; . = no result given; [ ] = another dose, or the depositor's remark. Calls come from the whole dose curve; as a rule, active = well fitted curve in the direction sought with a large enough effect; inconclusive = small, poorly fitted or top-dose-only effect, or another doubt; inactive = no such curve, though single readings can be large; an effect the other way counts as inactive or inconclusive. Potency is the fitted concentration of half-maximal effect.

SMILES	POLK inh	WRN helicase inh	L3MBTL1 inh	POLH inh	POLI inh	Pol beta inh
CC(=O)Oc1c2c(c(CC=C(C)C)c3c1C(=O)C1=CC4CC5C(C)(C)OC(C/C=C(\C)C(=O)O)(C4=O)[C@]15O3)OC(C)(CCC=C(C)C)C=C2 (stereo partly drawn)	25.1µM*	.	.	.	.	.
CC1(C)CC(=O)C(C2(O)C(=O)NC(=O)NC2=O)=C(O)C1	-0.5%	-9.3%	-13.0%	4.4%	8.91µM*	12.5%
CN(C)c1ccc(C=C2C(=O)NC(=S)NC2=O)cc1	-24.8%	35.5µM*	.	-17.5%	50.0%	.
CN(C)C1C(=O)C(C(N)=O)=C(O)C2(O)C(=O)C3=C(O)c4c(O)cccc4C(C)(O)C3C(O)C12 (stereo not drawn)	-3.6%	-35.3%	.	-9.0%	-8.4%	11.2µM*
CC12C=CC(=O)C=C1CCC1C2C(O)CC2(C)C1CCC2(C)O (stereo not drawn)	-11.6%	-10.2%	.	-17.7%	34.9%	.
O=C1NC(=O)C(=Cc2ccc(OCCOc3ccc([N+](=O)[O-])cc3)cc2)C(=O)N1	-34.2%	-28.1%[11.6 µM]	39.8µM*	79.4µM*	?	?
Cc1ccc(F)cc1NC(=O)c1ccc(Cn2nc(N3CCN(c4ccccc4)CC3)ccc2=O)o1	-11.0%	.	.	79.4µM*	?	?
CN(N=O)c1cc(O)ccc1O	?	.	.	1.41µM*	11.2µM*	1.26µM*
CC1(O)CCC2C3CCC4=CC(=O)CCC4=C3C=CC21C (stereo not drawn)	3.7%	-3.5%	.	2.4%	23.8%	.
CCOc1cc(C=C2C(=O)NC(=O)NC2=O)ccc1OS(=O)(=O)c1ccccc1	-27.3%	44.7µM*	.	-8.3%	-63.1%	7.9%
CCOc1cc(C2C(C#N)=C(N)Oc3c2c(=O)oc2ccccc32)ccc1OC(=O)c1cccs1 (stereo not drawn)	-5.3%	2.7%	2.7%	-22.3%	0.1%	-7.5%
Cc1ccc(S(=O)(=O)N(CC(=O)N/N=C\c2cccs2)c2cccc3cccnc23)cc1	-10.2%	-10.7%	-13.9%	?	?	39.8µM*
Cc1cccc(N2C(=O)NC(=O)/C(=C/c3ccc([N+](=O)[O-])o3)C2=O)c1	8.91µM*	28.2µM*	6.31µM*	2.51µM*	3.16µM*	5.62µM*
CN1C(=O)/C(=C/c2ccc(N3CCCCCC3)o2)C(=O)NC1=S	-15.1%	-18.9%	-8.2%	?	?	-16.7%
COc1ccc(CCNCc2ccc3c(c2)n(C)c(=O)n3C)cc1	0.2%	.	.	0.8%	7.4%	1.1%
O=C1NC(=O)N(Cc2ccc(F)cc2)C(=O)/C1=C/c1cccs1	-13.1%	39.8µM*	.	?	?	89.1µM*
N[C@@H](Cc1cc(Br)c(O)c(Br)c1)C(=O)O	.	.	?	.	.	22.4µM*
Cc1c(OC(=O)N(C)C)ccc2c1O/C(=C\c1ccco1)C2=O	-2.4%	5.3%	.	-20.2%	11.9%	50.1µM*
Cc1ccc(N2C(=O)NC(=O)/C(=C\C=C\c3ccco3)C2=O)cc1	-99.7%	?	.	50.1µM*	17.8µM*	?
O=c1cc(C2CCNCC2)[nH][nH]1	0.1%	4.8%	.	14.2%	0.891µM*	3.1%
Cc1cc(Oc2cc(NN3CCCCC3)c([N+](=O)[O-])cc2[N+](=O)[O-])ccc1[N+](=O)[O-]	-21.0%	-14.2%	?	-10.9%	?	39.8µM*
CCOC(=O)[C@]12Cc3cc(Cl)ccc3[C@H]1N(C1CCCCC1)C(=O)c1cc(OC)ccc12	.	-5.6%	.	.	.	.
Cc1cc(C=C2C(=O)N(C)C(=S)N(C)C2=O)c(C)n1C1CCCCC1	-21.8%	-5.9%[11.6 µM]	-14.1%	14.1µM*	?	39.8µM*
O=c1c2ccccc2[nH]c(=S)n1-c1ccc2c(c1)OCCO2	-22.7%	-1.2%	.	-10.2%	-4.9%	-0.1%
Cc1cc(C=C2C(=O)NC(=O)NC2=O)c(C)n1-c1cccnc1	-15.9%	-30.0%	.	0.7%	11.1%	4.7%
SMILES	POLK inh	WRN helicase inh	L3MBTL1 inh	POLH inh	POLI inh	Pol beta inh
N#C/C(=C\c1ccc(O)c(O)c1)C(=O)NCCCNC(=O)/C(C#N)=C/c1ccc(O)c(O)c1	0.299µM*	.	.	0.112µM*	0.112µM*	0.126µM*
CC1(C)C(=O)C=C[C@@]2(C)C1CC(O)[C@]1(C)C2CC[C@@]2(C)C(c3ccoc3)OC(=O)C3O[C@]312 (stereo partly drawn)	-11.3%[60.1 µM]	.	.	.	.	.
Cc1ccc(N2C(=O)NC(=O)/C(=C/c3ccc(OC(=O)c4cccs4)cc3)C2=O)cc1	-5.1%	50.1µM*	-4.6%	-7.7%	-15.2%	21.4%
Cc1cc(C=C2C(=O)N(C)C(=O)N(C)C2=O)c(C)n1-c1ccccc1	-6.7%[60.1 µM]	0.8%	.	12.1%	-0.7%	2.6%
CCCNC1=C(C)C(=O)C2=C(C1=O)C(COC(N)=O)[C@]1(OC)C3NC3CN21 (stereo partly drawn)	44.7µM*	?	.	?	7.94µM*	18.4%
COc1ccc(CN2C(=O)NC(=O)/C(=C/c3ccc([N+](=O)[O-])o3)C2=O)cc1	.	.	.	.	.	6.31µM*
C[C@@H]([C@@H](O)c1ccccc1)N(C)C(=O)Cc1ccccc1	-15.5%	1.3%	.	-17.5%	29.7%	.
Fc1ccc(NC(=S)N2Cc3ccccc3-n3nncc3C2)cc1	.	1.9%	.	-15.5%	.	.
CC(Cc1ccccc1)NCc1ccccc1Cl (stereo not drawn)	-14.3%[60.1 µM]	.	.	.	.	.
O=C(COc1ccccc1F)N1CCN(Cc2cc(=O)n3nc(-c4ccccc4Cl)sc3n2)CC1	-13.6%[60.1 µM]	.	.	-5.9%	26.4%	9.0%
Clc1ccc(COC(Cn2ccnc2)c2ccc(Cl)cc2Cl)cc1 (stereo not drawn)	?	-4.6%	-11.7%	-26.9%	8.8%	14.7%
COc1ccc(CCn2c(NN=C3CCCCC3)nc3c2c(=O)[nH]c(=O)n3C)cc1	-17.7%	-5.0%	.	?	17.8µM*	-23.3%
O=S(=O)(Nc1c(O)ccc2ccccc12)c1ccc(F)cc1	-20.3%	50.1µM*	.	-4.9%	?	.
Cc1ccccc1OCC(=O)N1CCN(CCc2ccccn2)CC1	-21.4%	.	.	-15.2%	-2.6%	-9.2%
N#C/C(=C/c1ccc(O)c(O)c1)C(N)=S	1.68µM*	.	.	.	.	.
CCCCc1ccc(C(=O)O)nc1	1.3%[60.1 µM]	6.4%	8.91µM*	-6.1%	-29.4%	5.4%[57.1 µM]
